Assay [1] concerns the target Acetylcholinesterase (Homo sapiens) (UniProt P22303). Kind of assay: Acetylcholinesterase (AChE) small molecule antagonists: enzyme-based qHTS assay (AID 1347397). Further: nearly all actives have a fitted effect of over 55% in size. Further: potency means the concentration at half of the fitted maximal effect. The conditions noted are these: Potency: AChE enzyme activity inhibition; outcome: AChE enzyme activity inhibition. An outline of the steps:
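Colorimetric DTNB readout of acetylthiocholine hydrolysis, 10 min at room temperature, after 30 min room-temperature exposure of 50 mU/mL recombinant human enzyme to compound; DMSO vehicle control.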

The target is the same in assay [2]. Kind of assay: Acetylcholinesterase (AChE) small molecule antagonists: fluorescence cell-based qHTS assay (AID 1347398). Further: nearly all actives have a fitted effect of over 50% in size. Further: potency means the concentration at half of the fitted maximal effect. The conditions noted are these: Potency: AChE activity; outcome: AChE activity. An outline of the steps: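 Cellular AChE activity read as thiocholine from acetylthiocholine hydrolysis, detected by Thiolite Green fluorescence at 490/520 nm after 40 min at room temperature. Compounds were pre-incubated 30 min at 37 C on adherent SH-SY5Y cells.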

For assay [3] the target is unchanged. The experiment in a line: Acetylcholinesterase (AChE) small molecule antagonists: enzyme-based qHTS assay with human liver microsomes (AID 1347399). Further: nearly all actives have a fitted effect of over 60% in size. To be noted: Potency: qHTS inhibition; outcome: qHTS inhibition. An outline of the steps: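 Recombinant human AChE (50 mU/mL in the enzyme mix) and human liver microsomes (0.25 mg/mL final) were preincubated with compound and NADPH (0.25 mg/mL final) for 30 min at 37 C. Acetylthiocholine/DTNB was then added; thiocholine was read colorimetrically after 10 min at room temperature.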
A general note: In qHTS, concentration-response curves come from the screen itself.

Assay [4] in a line: qHTS assay for small molecule agonists of the p53 signaling pathway (AID 651631). Further: nearly all actives have a fitted effect of over 15% in size. An outline of the steps: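 Testing took place in human colorectal HCT-116 cells with stable p53RE-driven beta-lactamase. After 16 h of compound exposure at 37 °C, a FRET substrate was added and fluorescence recorded 2 h later.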

Values without a mark were called inactive. Records with an inconclusive call do not appear. Active and inactive are the calls of the source. The call rests on the fitted dose curve.
On the % scale 0 is the no-effect control and ±100 the full control effect.

Acetylcholinesterase (Homo sapiens), sequence (P22303 whole entry, looked up): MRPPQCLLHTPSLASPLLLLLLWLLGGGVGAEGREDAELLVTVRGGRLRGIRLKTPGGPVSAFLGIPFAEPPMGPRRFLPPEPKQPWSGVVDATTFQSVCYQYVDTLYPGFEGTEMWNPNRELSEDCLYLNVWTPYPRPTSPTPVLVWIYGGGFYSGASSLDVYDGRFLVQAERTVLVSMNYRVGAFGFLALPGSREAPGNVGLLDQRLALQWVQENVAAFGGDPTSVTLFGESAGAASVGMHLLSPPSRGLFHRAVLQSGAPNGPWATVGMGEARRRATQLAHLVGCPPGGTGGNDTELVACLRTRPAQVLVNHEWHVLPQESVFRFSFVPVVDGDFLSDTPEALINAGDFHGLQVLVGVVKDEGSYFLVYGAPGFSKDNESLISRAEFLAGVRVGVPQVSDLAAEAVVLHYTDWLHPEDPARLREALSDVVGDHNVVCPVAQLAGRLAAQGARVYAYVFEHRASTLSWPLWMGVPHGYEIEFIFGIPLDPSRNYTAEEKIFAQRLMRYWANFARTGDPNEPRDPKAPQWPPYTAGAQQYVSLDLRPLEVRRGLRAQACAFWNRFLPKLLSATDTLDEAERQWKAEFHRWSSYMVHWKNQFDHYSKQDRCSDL

Regarding `ON=C1CCCC1`, the Potency entry in assay [1], in assay [2] and in assay [3] was “inactive” each time.
In the case of `CCNC(=O)NCCCOc1cccc(CN2CCCCC2)c1`, the Potency result in assay [1], in assay [2] and in assay [3] was “inactive” in each case.
Take `COC(=O)C1=C(C)NC(C)=C(C(=O)OCCN2CCN(C(c3ccccc3)c3ccccc3)CC2)C1c1cccc([N+](=O)[O-])c1` (stereo not drawn): the Potency entry in assay [1], in assay [2] and in assay [3] was “inactive” throughout.
Turning to `O=C(OOC(=O)c1ccccc1)c1ccccc1`, the Potency result in assay [1], in assay [2] and in assay [3] was “inactive” each time.
As to `CC1CCN(CCCC(=O)c2ccc(F)cc2)CC1`, the Potency result in assay [1], in assay [2] and in assay [3] was “inactive” throughout.
In the case of `Nc1nc(N)c(-c2ccccc2)s1`, the Potency result in assay [1], in assay [2] and in assay [3] was “inactive” in each case.
Consider `Cc1occc(=O)c1OC(=O)C(C)C`, for which the Potency entry in assay [1], in assay [2] and in assay [3] was “inactive” throughout.
As to `CC(=O)SC[C@@H](Cc1ccccc1)C(=O)NCC(=O)OCc1ccccc1`, the Potency entry in assay [1], in assay [2] and in assay [3] was “inactive” each time.
Turning to `Cc1ccc(N)cc1O`, the Potency result in assay [1], in assay [2] and in assay [3] was “inactive” throughout.
For the molecule `CCCCNc1ccc(C(=O)OCCN(CC)CC)cc1`, the Potency in assay [1] was 30.9 µM (active); in assay [2], 2.45 µM (active). Further, the Potency entry in assay [3] was “inactive”.
The matching figures for `O=C(O)C1(C(=O)Nc2ccc(Cl)cc2Cl)CC1`: “inactive”, “inactive” and “inactive”.
On the same counts, the results for `CCN(CC)CCc1nc(-c2ccccc2)no1` are “inactive”, “inactive” and “inactive”.
Consider `Cc1cc(C)c(C=O)c(C)c1`, for which the Potency result in assay [1], in assay [2] and in assay [3] was “inactive” each time.
Regarding `CCCC(=O)C(CC)Sc1ccoc1C` (stereo not drawn), the Potency result in assay [1], in assay [2] and in assay [3] was “inactive” throughout.
Consider `[O-][n+]1cccc(/C(Cl)=N/OC[C@@H](O)CN2CCCCC2)c1`, for which the Potency entry in assay [1], in assay [2] and in assay [3] was “inactive” throughout.
`Nc1cccnc1N`: the Potency result in assay [1], in assay [2] and in assay [3] was “inactive” each time.
As for `CCCCCCCC[N+](CCCCCCCC)(CCCCCCCC)CCCCCCCC`, the Potency was 39.8 µM (active) in assay [1] and 70.9 µM (active) in assay [2]. For the same molecule, the Potency result in assay [3] is “inactive”.
As to `Cc1nc2n(c(=O)c1CCN1CCC(c3noc4cc(F)ccc34)CC1)CCC[C@H]2O`, the activity change, negative = inhibition in assay [1] was -5.56% [at 23.6 µM]; in assay [2], -17.1% [at 23.8 µM]; in assay [3] it was -2.77% [at 23.6 µM].
Turning to `CCN1CCCC1CNC(=O)c1cc(S(N)(=O)=O)ccc1OC` (stereo not drawn), the Potency result in assay [1], in assay [2] and in assay [3] was “inactive” throughout.
`N=C(N)c1ccc(OCCCOc2ccc(C(=N)N)cc2)cc1`: the Potency result in assay [1], in assay [2] and in assay [3] was “inactive” each time.
As to `CCCCOc1ccc(C(=O)CCN2CCCCC2)cc1`, the Potency was 27.5 µM (active) in assay [1] and 12.3 µM (active) in assay [2]. The Potency entry in assay [3] is “inactive”.
On the same counts, the results for `CC(C)(C)C1(CCc2ccc(Cl)cc2)CO1` (stereo not drawn) are “inactive”, “inactive” and “inactive”.
On to `CCCCCCCCCCCCCCCCCCNC(=O)OC1CCN(C(=O)OC[C@H](COC(=O)N(Cc2cccc[n+]2CC)C(=O)c2ccccc2OC)OC)CC1`, for which the Potency in assay [1] is 30.9 µM (active). In addition, the Potency entry in assay [2] and in assay [3] was “inactive” throughout.
In the case of `CC=O`, the Potency in assay [1] is 74.3 µM (active); in assay [2], 26.4 µM (active). The Potency entry in assay [3] is “inactive”.
On the same counts, the results for `CC(=O)OCC1=C(C(=O)O)N2C(=O)[C@@H](NC(=O)CSc3ccncc3)[C@H]2SC1` are “inactive”, “inactive” and “inactive”.
On the same counts, the results for `COC(=O)c1cc(Cl)ccc1[N+](=O)[O-]` are “inactive”, “inactive” and “inactive”.
As for `Cc1cc(=O)oc2cc(O[C@@H]3SC[C@@H](O)[C@H](O)[C@H]3O)ccc12`, the Potency entry in assay [1], in assay [2] and in assay [3] was “inactive” in each case.
With `C[C@@H](c1ncncc1F)C(O)(Cn1cncn1)c1ccc(F)cc1F` (stereo partly drawn), the Potency entry in assay [1], in assay [2] and in assay [3] was “inactive” each time.
With `CC(=O)OCC(CCn1cnc2cnc(N)nc21)COC(C)=O`, the Potency entry in assay [1], in assay [2] and in assay [3] was “inactive” throughout.
`CCCn1cc[n+](C)c1C`: the Potency result in assay [1], in assay [2] and in assay [3] was “inactive” in each case.
Consider `Cc1cccc(O)c1N`, for which the Potency result in assay [1], in assay [2] and in assay [3] was “inactive” throughout.
For the molecule `CC/C=C\C/C=C\C/C=C\CCCCCCCC(=O)OC`, the Potency result in assay [1], in assay [2] and in assay [3] was “inactive” in each case.
With `CCCCCCCCCCCC(=O)NCCCN(C)C`, the Potency entry in assay [1] and in assay [3] was “inactive” each time. Besides, the Potency in assay [2] was 31.7 µM (active).
Regarding `CC/C=C\CCCCCCCCCCOC(C)=O`, the Potency entry in assay [1], in assay [2] and in assay [3] was “inactive” in each case.
Take `CCOC(=O)C(C)(C)C`: the Potency entry in assay [1], in assay [2] and in assay [3] was “inactive” throughout.
Take `FC(F)(F)C(F)(F)C(F)(F)C(F)(F)C(F)(F)C(F)(F)C(F)(F)C(F)(F)Br`: the Potency entry in assay [1], in assay [2] and in assay [3] was “inactive” in each case.
As to `CCCCCCOC(=O)CCCCC(=O)OCCCCCC`, the Potency result in assay [1], in assay [2] and in assay [3] was “inactive” each time.
As to `CCCCCCCCCCC=O`, the Potency entry in assay [1], in assay [2] and in assay [3] was “inactive” in each case.
As for `O=[N+]([O-])c1cc(Cl)c(Cl)c(Cl)c1Cl`, the Potency entry in assay [1], in assay [2] and in assay [3] was “inactive” each time.
As to `Cc1ccccc1C`, the Potency entry in assay [4] was “inactive”.
Take `CN1CCN(c2cc3c(nn2)Oc2ccccc2N3C)CC1`: the activity change, negative = inhibition was -13.5% [at 23.6 µM] in assay [1] and 1.76% [at 23.6 µM] in assay [3].
With `CN(C(=O)CCCOc1ccc2[nH]c(=O)ccc2c1)C1CCCCC1`, the Potency entry in assay [1] and in assay [3] was “inactive” in each case.
Consider `C=CC(=O)OCC[N+](C)(C)C`, for which the Potency result in assay [1] and in assay [3] was “inactive” in each case.
Turning to `CN(C)CCC[C@@]1(c2ccc(F)cc2)OCc2cc(C#N)ccc21`, the Potency entry in assay [1] and in assay [3] was “inactive” in each case.
`Cc1nc(Nc2ncc(C(=O)Nc3c(C)cccc3Cl)s2)cc(N2CCN(CCO)CC2)n1`: the Potency entry in assay [1] and in assay [3] was “inactive” throughout.

These data come from PubChem BioAssay (Tox21).
